# Laboratory results from PubChem BioAssay (NCATS).
# Results filed as inconclusive are left out. A call without a number means that no potency is given here. Calls of active or inactive are those of the source. Calls come from the whole dose curve; as a rule, active = well fitted cell-killing curve with a large enough effect; inconclusive = small, poorly fitted or top-dose-only effect, or effect the other way; inactive = no such curve, though single readings can be large or run the other way.
# Assays:
# [1] = Quantitative High-Throughput drug screen in 47 multiple myeloma cell lines against the NCATS MIPE library collection: EJM_DSMZ cell viability assay (AID 1918926; note: nearly all actives have a fitted effect of over 30% in size)
# Procedure, shortened: (§1)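 CellTiter-Glo luminescence (ATP) after 48 h compound exposure, 37C/5% CO2; 500 cells/well; MIPE 4.0 approved/investigational drugs pinned in; DMSO = 100%, media only = 0% viability.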
# [2] = Quantitative High-Throughput drug screen in 47 multiple myeloma cell lines against the NCATS MIPE library collection: AMO1_DSMZ cell viability assay (AID 1918927; note: nearly all actives have a fitted effect of over 30% in size)
# Procedure, shortened: as §1
# [3] = Quantitative High-Throughput drug screen in 47 multiple myeloma cell lines against the NCATS MIPE library collection: ARD_JJKsccE7 cell viability assay (AID 1918929)
# Procedure, shortened: as §1
# [4] = Quantitative High-Throughput drug screen in 47 multiple myeloma cell lines against the NCATS MIPE library collection: Karpas620_DSMZ cell viability assay (AID 1918959); note: nearly all actives have a fitted effect of over 30% in size
# Procedure, shortened: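 Relative luminescence from CellTiter-Glo served as the viability signal, referenced to DMSO-treated (100%) and cell-free medium (0%) controls. Treatment lasted 48 hours at 37C with 500 cells per well.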
# [5] = Quantitative High-Throughput drug screen in 47 multiple myeloma cell lines against the NCATS MIPE library collection: ARP1_JJKsccF8 cell viability assay (AID 1918928; note: nearly all actives have a fitted effect of over 40% in size)
# Procedure, shortened: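 500 cells/well; MIPE 4.0 library pinned in; 48 h, 37 °C, 5% CO2; CellTiter-Glo ATP luminescence. Controls: DMSO = 100% viability, medium only = 0%.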
# Potency is the fitted concentration of half-maximal effect.
SMILES,Potency [1],Potency [2],Potency [3],Potency [4],Potency [5]
Cc1ccc2c(=O)c3cccc(CC(=O)O)c3oc2c1C,6.62 µM (active),inactive,inactive,inactive,–
CCCCN(CCCC)CC(O)c1cc(Cl)cc2c1-c1ccc(Cl)cc1C2=Cc1ccc(Cl)cc1 (centres undefined),16.6 µM (active),inactive,inactive,inactive,–
CNc1nc(-c2ccc3c(N)n[nH]c3c2)cc(N2C[C@@H](C(=O)NC3CCCCC3)CC[C@@H]2C)n1,–,20.9 µM (active),8.33 µM (active),20.9 µM (active),11.8 µM (active)
CCCCC(C=O)NC(=O)C(CC(C)C)NC(=O)OCc1ccccc1 (centres undefined),–,inactive,inactive,inactive,–
CCC(=C(CC)c1ccc(O)cc1)c1ccc(O)cc1,–,–,–,16.6 µM (active),18.7 µM (active)
CCCCc1ccc(NS(=O)(=O)c2ccc(C)c(C(=O)N3CCN(c4cccc(C)c4C)CC3)c2)cc1,–,inactive,inactive,inactive,20.9 µM (active)
CC(C)[C@H](O)C(=O)N[C@@H](C)C(=O)N[C@@H]1C(=O)N(C)CCc2ccccc21,–,inactive,inactive,inactive,inactive
CO[C@H]1O[C@@H]2O[C@@]3(C)CC[C@@H]4[C@@H](C)CC[C@@H]([C@H]1C)[C@@]24OO3,–,1.87 µM (active),–,–,16.6 µM (active)
CC[C@H](C=C[C@@H](C)[C@H]1CC[C@H]2[C@@H]3CC=C4C[C@@H](O)CC[C@]4(C)[C@@H]3CC[C@]12C)C(C)C,7.24 µM (active),–,inactive,inactive,inactive
C[C@]12CC[C@@H]3c4ccc(O)cc4CC[C@H]3[C@H]1[C@@H](O)[C@@H](O)[C@H]2O,–,–,–,inactive,–
C[C@H](CCC(=O)O)[C@H]1CC[C@H]2[C@H]3[C@@H](CC[C@]12C)[C@@]1(C)CC[C@@H](O)C[C@H]1C[C@@H]3O,inactive,–,–,–,1.48 µM (active)
CC(C)(C)c1[nH]cnc1C=c1[nH]c(=O)c(=Cc2ccccc2)[nH]c1=O,–,inactive,inactive,–,–
Cc1cc(NC(=O)Nc2ccc(N(C)C)cc2)c2cc(F)cc(F)c2n1,inactive,inactive,–,inactive,–
CC(C)CN(C[C@H](O)[C@H](Cc1ccccc1)NC(=O)O[C@H]1CCOC1)S(=O)(=O)c1ccc(N)cc1,–,inactive,–,inactive,–
CCC[C@H](Nc1nc(-c2ccc(NC(=O)NCC)c(OC)c2)ncc1C)c1cccnc1,–,0.001 µM (active),0.001 µM (active),–,0.0083 µM (active)
